B1: d1r8_design_ppi_923_dldesign_0_cycle0_af2pred (protein)
chain: AAEMAATAAYVSEVAARAQAEDPSLGPEVNRLFALLARAGAAYAADPAAGAAVAAEARAYAEELDKRLEAAL
B2: d1r11_design_ppi_223_dldesign_0_cycle1_af2pred (protein)
chain: AAEAQALAAQAKKLADEAAKEAASPKSGELLGKAIELAMQANTLDPALGGQLSKYIAATAAAAAAKAAAEAAA
B3: d1r11_design_ppi_170_dldesign_0_cycle0_af2pred (protein)
chain: ASPEELTLTARALAFAGGSPEWRPLLQEAIAAYATAEASDPATGAAARAKADAITAELVERYRAAEAAEAAAAA
B4: d1r8_design_ppi_849_dldesign_0_cycle0_af2pred (protein)
chain: DDAAKAAELTALVLEEEAADPVRAGEVGAARARELGLSAAGILAVLDRVVAEAAPSGETVRALMRAAIEAAQA
B5: d1r8_design_ppi_934_dldesign_0_cycle0_af2pred (protein)
chain: ASALARAESQLAFLNTVADAMATQTGEEGAKIAAEAKAAGDAALAAAKASGTPAAYEAATAQLNALTAQVQRETMARLA
B6: d1r8_design_ppi_870_dldesign_0_cycle1_af2pred (protein)
chain: EAEANQQAMNLLMRAAALQPRDREKAREAVEEGRKVAKDEETKKLLEEAVKALDGDVDEAIAVLLETAKKISERAREAAA
B7: d1r8_design_ppi_953_dldesign_0_cycle1_af2pred (protein)
chain: SAAAELALKSLQAALAAAKAAAKAYGPAAAEAHLKNALLLADSYAAATDAAAGAALKAKVEAEAAAAMAAV
B8: d1r11_design_ppi_322_dldesign_0_cycle0_af2pred (protein)
chain: DTAEKAREVAKKAVEVAKEAAEKDPRAQAVYETAKIVAEGVEALVAAGQTELALRQAETQLKIAEKVLKEVLA
B9: d1r8_design_ppi_889_dldesign_0_cycle1_af2pred (protein)
chain: AMAAAIAAVAASARAAAAIGRADPAAAPGAAAFLDVAAETLAALAKADPAHAAQANAAAAEARATAAELRAAAAA
B10: d1r11_design_ppi_238_dldesign_0_cycle0_af2pred (protein)
chain: AAAAAAAAAAAALAEAAARAAAATDVTTKVGAALTAQNPSVKPITDAAVEKMKQAAAVVADPAKAAAYQKEAGDLLTQALRQVAAARR
B11: d1r8_design_ppi_886_dldesign_0_cycle1_af2pred (protein)
chain: AKAAELAAEGKALAEQLAKEGAADGEKGIELLKQGSALVRELEALGAEDPEYAEAAKAAQAALQAAVAAFAAASIAKAAAA
B12: d1r8_design_ppi_843_dldesign_0_cycle0_af2pred (protein)
chain: AEEARRAEAAARLEAAVAAGQATLVEVNKAAAATGDAALAEAALALSRAIAEGRRLGREGRYEEGAALVEAATKAAKATLAA
B13: d1r11_design_ppi_51_dldesign_0_cycle1_af2pred (protein)
chain: AEVEKKAKEAKKKVEEAKKKMEEAEKAGDAEALRKAAAEANKKAIELASAALAEKDAETAKALAEAAQKLVEIALRANEAMAKLER
B14: d1r8_design_ppi_838_dldesign_0_cycle1_af2pred (protein)
chain: NAGELLGKALELLEEASRLAKEDYEKAKEAAEKAIEYAEKAAAADPAHAPALVAVKSAARNIIEQAKKNEAARKAA
B15: d1r11_design_ppi_310_dldesign_0_cycle1_af2pred (protein)
chain: EAAAAAALTAKAQALYAKYVAAAKAAQAALAGTEAHKEIAALLAQAEAAADDIGLALALASTAANLAAAKLAAALA
B16: d1r11_design_ppi_189_dldesign_0_cycle1_af2pred (protein)
chain: AAAEKAKLGFQLLNQLQKAQQAVAAGAAAGATAAEFEALAAQAQKAKEEGKQTILADTVQAAADVVIAAARAAAAAAKARAA
B17: d1r11_design_ppi_301_dldesign_0_cycle0_af2pred (protein)
chain: SLLEEAKKLAEELKELLKKAKEALADPEKAKELIKKAEEANKKLVELAVEAAKAGDHESAALANRAALEGQRKIAEIKAQLAA
B18: d1r11_design_ppi_369_dldesign_0_cycle0_af2pred (protein)
chain: MQERLDAYNAEAGAALEAAAASTDGARRLALMRKAAGLGLAAAGYAAGPEAGEAAEKQAEARFAAADAALA
B19: d1r8_design_ppi_934_dldesign_0_cycle1_af2pred (protein)
chain: ASPLERAESLREFLHTVADAMAKNVGAEGQKVADAAKAAGDAAVAAARAAGTPEAYEAARDTLRALTADVIKAYMAALS
B20: d1r8_design_ppi_906_dldesign_0_cycle1_af2pred (protein)
chain: AAEAAERADRGQGTLIAMEAEARLAAIAKAHPEVAALAAAAAERVRAAAPLPAAEVRAVAERELAEVEAALAAA

Biological target: CD276, Q5ZPR3
Sequence (Q5ZPR3 whole entry): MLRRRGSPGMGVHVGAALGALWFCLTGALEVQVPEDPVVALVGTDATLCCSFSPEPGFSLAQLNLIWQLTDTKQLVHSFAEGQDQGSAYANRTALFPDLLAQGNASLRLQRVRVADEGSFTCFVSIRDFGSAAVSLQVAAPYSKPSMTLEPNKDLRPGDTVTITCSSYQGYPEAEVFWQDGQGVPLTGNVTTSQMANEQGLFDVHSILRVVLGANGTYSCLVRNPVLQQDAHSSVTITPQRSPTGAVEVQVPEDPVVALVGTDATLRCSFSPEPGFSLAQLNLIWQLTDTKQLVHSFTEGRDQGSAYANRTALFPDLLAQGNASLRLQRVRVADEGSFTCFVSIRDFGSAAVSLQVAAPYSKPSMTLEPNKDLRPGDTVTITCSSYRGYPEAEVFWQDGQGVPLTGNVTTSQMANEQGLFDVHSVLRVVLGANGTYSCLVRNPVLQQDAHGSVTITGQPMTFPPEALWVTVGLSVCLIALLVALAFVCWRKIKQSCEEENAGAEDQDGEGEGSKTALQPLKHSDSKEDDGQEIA

Binding in a display sort, inactive:
B1 not found
B2 not found
B3 not found
B4 not found
B5 not found
B6 not found
B7 not found
B8 not found
B9 not found
B10 not found
B11 not found
B12 not found
B13 not found
B14 not found
B15 not found
B16 not found
B17 not found
B18 not found
B19 not found
B20 not found

Reference: PMC13494018
